# Assay outcomes as filed in PubChem BioAssay.
# Rev-erbA mod: modulators of human Rev-erb alpha DNA binding; P20393; Rev-erbα–FITC-DNA binding, fluorescence polarization, 90 min; activity, % at 10 µM; 370,000 tested, 0.79% active; AID 1259318;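 active = activity above about 14%, limit read from the data; passing the limit was not always enough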
# Target sequence (P20393 whole entry, looked up): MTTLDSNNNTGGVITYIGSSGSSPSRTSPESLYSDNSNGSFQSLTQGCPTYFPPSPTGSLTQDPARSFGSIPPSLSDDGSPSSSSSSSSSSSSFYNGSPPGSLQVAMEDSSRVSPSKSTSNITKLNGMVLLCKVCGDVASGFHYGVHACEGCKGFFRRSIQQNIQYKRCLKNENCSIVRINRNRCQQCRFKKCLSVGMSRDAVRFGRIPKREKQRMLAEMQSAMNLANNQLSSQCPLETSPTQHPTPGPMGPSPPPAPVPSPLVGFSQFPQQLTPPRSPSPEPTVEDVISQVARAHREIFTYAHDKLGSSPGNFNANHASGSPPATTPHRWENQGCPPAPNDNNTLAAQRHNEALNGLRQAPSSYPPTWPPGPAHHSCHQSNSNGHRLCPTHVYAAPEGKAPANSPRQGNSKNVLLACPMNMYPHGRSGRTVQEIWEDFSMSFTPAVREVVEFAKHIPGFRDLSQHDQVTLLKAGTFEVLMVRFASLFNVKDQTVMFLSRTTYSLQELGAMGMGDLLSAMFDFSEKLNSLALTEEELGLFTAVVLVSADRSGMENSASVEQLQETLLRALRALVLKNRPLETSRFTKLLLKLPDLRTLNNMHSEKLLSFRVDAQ
# SKN-1 block: inhibitors of C. elegans SKN-1; C. elegans VP596 Pgst-4::GFP/RFP ratio, acrylamide-induced, 24 h; inhibition, % at 21.8 µM; 360,000 tested, 0.49% active; AID 624304;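 active = interference check ratio from 0.5 to 1.5 plus GFP to RFP signal ratio inhibition reaching or exceeding a fixed threshold, cut at about 30% in these data, passing the limit was not always enough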
# PGE2 EP2 inh: inhibitors of human EP2 prostaglandin E2 receptor | P43116 | 260,000 tested, 0.52% active | inhibition, % at 25 µM | C6 glioma cells expressing human EP2, cAMP TR-FRET; cells stimulated with saturating PGE2;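 active = percent inhibition above 40 after rounding to a whole number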;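 also: rat C6 glioma host cells with rolipram phosphodiesterase inhibitor present; the protocol text gives 20 µM as final concentration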
# PG9 binder: binds the HIV-1 gp120 antibody PG9; TR-FRET gp120-PG9 antibody binding; inhibition, % at 6.7 µM; 360,000 tested, 0.43% active; in the data active = inhibition above about 8.5%
# RAM inhibit: yeast RAM network inhibition. AID 868. inhibition, % at 50 µM. S. cerevisiae dse1pr::URA3 reporter, 5-FOA growth OD615, 2 d; analog-sensitive cbk1-as2 kinase mutant strain. 190,000 tested, 1.8% active;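 active = inhibition above a set limit, 3 SD over mean compound inhibition, cut at about 8.4% in these data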;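 also: inhibition rescues growth on 5-FOA so higher OD means more RAM inhibition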
# EP2 modulator: modulators of human EP2 prostaglandin E2 receptor; P43116; EP2-expressing cells, cAMP HTRF FRET, PGE2 co-stimulation; induction, % at 25 µM; 260,000 tested, 0.83% active;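 active = compounds whose cAMP rise, as percent of the full-agonist control response, exceeds 60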;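 also: rat C6 glioma line stably carrying human EP2 under a CMV promoter; the protocol text gives 20 µM as final concentration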
# RAM efflux-def: restores 5-FOA growth of efflux-deficient yeast. shares compounds with RAM inhibit. S. cerevisiae efflux-deficient reporter strain, 5-FOA growth OD615, 2 days. max inhibition, %. 1,200 tested, under 10 active. AID 1305; call rule not given here
# Numbers stand for hits; – = inactive; · = no result given. Shown are actives, neighbours in structure and some others; about 2.9% of the full set was active somewhere.
SMILES,Rev-erbA mod,SKN-1 block,PGE2 EP2 inh,PG9 binder,RAM inhibit,EP2 modulator,others
Clc1ccc(OCc2nnc(SCc3nnc(-c4ccccc4)o3)o2)c(Cl)c1,–,–,–,–,9.6,–,
CCc1ccccc1NC(=O)CSc1nc2cc3c(cc2cc1C)OCO3,·,·,–,·,·,–,
COc1ccc(OC)c(/C=C/C(=O)c2ccc(Cl)cc2)c1,–,–,–,–,13,–,RAM efflux-def=–
O=c1[nH]c2cc(Cl)c(Br)cc2o1,–,35,·,–,·,·,
Cc1nn(Cc2ccccc2)c(C)c1C(=O)N1CCC2(CC1)NC(=O)c1cccnc1N2C,·,·,–,·,·,–,
CCOC(=O)C1CCCN(c2oc(-c3ccc(OC)cc3)nc2C#N)C1 (configuration not stated),–,–,–,–,8.8,–,
CCCn1cc(S(=O)(=O)c2ccc(F)cc2)c(=O)c2cc(OCC)ccc21,–,–,·,–,·,·,
CCc1ccccc1NC1=NCC(=O)N1Cc1ccc(OC)cc1,–,–,–,–,–,–,
COc1ccc(/C=N/NC(=O)c2ccc(COc3ccccc3Cl)o2)cc1,–,38,·,–,–,–,
O=C(c1cccc(Cl)c1)N1CCCC(c2ccc(Cl)cc2)=N1,–,–,–,–,17,–,RAM efflux-def=–
CCOC(=O)c1c(-c2ccc(C)o2)csc1NC(=O)CSc1nncs1,–,–,–,–,12,–,RAM efflux-def=–
CCN(CC)S(=O)(=O)c1cccc(-c2nnc(SC(C)C(=O)NCCC3=CCCCC3)o2)c1 (configuration not stated),–,–,–,–,14.0,–,RAM efflux-def=–
CC(C)(C)c1ccc(C(=O)CC(=O)c2cc(Cl)ccc2O)cc1,–,–,–,–,10,–,
COCCn1nnnc1C(c1cccc(OC)c1OC)N1CCN(c2ccc(F)cc2)CC1 (configuration not stated),·,·,–,·,·,–,
COC(=O)C[C@@H]1CC[C@H]2[C@H](COc3ccc(NC(=O)Nc4ccc(C#N)cc4)cc3C(=O)N2C)O1,–,·,·,·,·,·,
CCOC(=O)C(C)(C)Sc1nc2c(cnn2-c2ccc(Cl)cc2)c(=O)[nH]1,–,–,–,–,13.6,–,RAM efflux-def=–
COc1ccc(C2Nc3cccc4cccc(c34)N2)cc1,–,–,–,–,–,–,
C=C1C(=O)C=C2CN(C(=O)c3ccccc3)[C@@](Cc3ccc(F)cc3)(C(=O)OC)[C@@H]12,·,–,92,·,–,–,
CCCC(c1nnnn1Cc1ccco1)N1CCN(c2cc(Cl)ccc2C)CC1 (configuration not stated),–,–,–,–,21,–,RAM efflux-def=–
CC1CCCN(CC(O)c2ccc3c(c2)CC(C)N3S(C)(=O)=O)C1 (configuration not stated),·,·,–,·,·,–,
O=C(COC(=O)CCCNC(=O)c1ccc(Cl)cc1)Nc1cc(Cl)c(Cl)cc1Cl,–,–,–,–,42.1,–,RAM efflux-def=–
COc1ccc(C(=O)/C=C/c2ccc(OC)c(COc3ccc(F)cc3)c2)cc1,–,–,–,–,18,–,RAM efflux-def=–
O=C(c1cnc(-c2ccccc2)s1)c1ccc(Cl)cc1Cl,–,–,–,–,13.1,–,RAM efflux-def=–
C=CCn1c(C)nnc1SCC(=O)N1c2ccccc2NC(=O)C1(C)C,–,–,·,–,·,·,
N#Cc1cc(-c2ccc(Cl)cc2)cnc1Sc1ccc(F)cc1,–,–,–,–,12,–,RAM efflux-def=–
SMILES,Rev-erbA mod,SKN-1 block,PGE2 EP2 inh,PG9 binder,RAM inhibit,EP2 modulator,others
N#C/C(=C\c1c[nH]c2ccccc12)C(=O)Nc1ncc(Cc2ccc(Cl)cc2Cl)s1,–,–,–,–,14,–,RAM efflux-def=–
CCCN(CCC)C(=O)CC(c1ccccc1)c1cc(Br)ccc1O (configuration not stated),–,–,–,–,9.2,–,
CCCOc1ccc(-c2nc(OCC)c3ccccc3n2)cc1,–,–,–,–,13,–,RAM efflux-def=–
CCC1=NN(C(=O)C(=O)Nc2ccc(OC)cc2)C(O)(C(F)(F)F)C1 (configuration not stated),–,–,–,–,–,–,
Cn1c(=O)c(/C=C/c2ccc(F)cc2)nc2ccccc21,–,–,–,–,14,–,RAM efflux-def=–
Cc1cc(C(=O)CN2C(=O)NC3(CCCc4ccccc43)C2=O)c(C)n1Cc1ccccc1 (configuration not stated),–,36,–,–,–,–,
CS(=O)(=O)N1CCCc2cc(C(O)CN3CCN(c4ncccn4)CC3)ccc21 (configuration not stated),·,·,–,·,·,–,
CN(C(=S)Nc1ccc(Oc2ccccc2)cc1)c1ccc(O)cc1,–,–,–,–,14,–,RAM efflux-def=–
COc1ccc(C(=O)c2sc3nc4c(c(-c5cccs5)c3c2N)CN(C)CC4)cc1OC,·,·,–,·,·,–,
O=C1SC(SCc2ccccc2)=N/C1=C\c1ccc(C(=O)O)cc1,–,–,–,–,–,–,
CCSc1nnc(NC(=O)COc2ccccc2)s1,–,–,–,–,–,–,
NC(=O)c1c(NC(=O)CN2CCOCC2)sc2c1CCC2,–,–,–,–,–,–,
CCN1C/C(=C/c2cccc([N+](=O)[O-])c2)C(=O)/C(=C/c2cccc([N+](=O)[O-])c2)C1,–,–,46,–,–,–,
O=c1c(/C=N/O)coc2ccc3ccccc3c12,–,–,–,–,23.1,–,RAM efflux-def=–
CC1(C)Cc2c(c(N3CCOCC3)nc3sc4c(NCc5ccco5)nnnc4c23)CS1,–,–,–,–,–,–,
COC(=O)C(Sc1nc(C)cc(C)c1C#N)c1ccccc1 (configuration not stated),–,–,–,–,12,–,RAM efflux-def=–
Cc1oc(-c2cccc(Cl)c2)nc1CN(C)C1CCOC1 (configuration not stated),–,–,–,–,–,–,
CC1=NN(c2nc(-c3ccc(C)cc3)cs2)C(=O)C1N=Nc1ccc(C(N)=O)cc1 (configuration not stated),–,–,–,–,12,–,RAM efflux-def=–
Cc1cc2c(C)ccc(C)c2nc1SCC(=O)c1cccs1,–,–,–,–,13.5,62.6,RAM efflux-def=–
O=C(C1CC1)N1CCc2cc(S(=O)(=O)NCCC3=CCCCC3)ccc21,–,–,–,–,11.4,–,RAM efflux-def=–
O=C(C(c1ccccc1)N1CCOCC1)N1CCOCC1 (configuration not stated),–,–,–,–,–,–,
COC(=O)c1sc(NC(=O)c2cccnc2)nc1C,·,·,–,·,·,–,
COC(=O)c1ccc(C2C(C(=O)c3ccc(C)o3)=C(O)C(=O)N2c2cc(C)on2)cc1 (configuration not stated),–,–,·,–,·,·,
FC(F)(F)c1nnc(-c2ccccc2)nc1Sc1ccc(Cl)cc1,–,–,–,–,–,–,
COCCNC(=O)C(=O)N/N=C/c1ccc(C(=O)OC)cc1,–,–,–,–,–,–,
SMILES,Rev-erbA mod,SKN-1 block,PGE2 EP2 inh,PG9 binder,RAM inhibit,EP2 modulator,others
COc1ccc(C2Nc3ccccc3C(=O)N2c2ccccc2)cc1CSc1ccccn1 (configuration not stated),–,–,–,–,–,–,
CCc1ccc(S(=O)(=O)ON2C(=O)c3ccccc3C2=O)cc1,–,–,–,–,–,–,
CC1CC2(CCCCC2)Nc2c1ccc1ccccc21 (configuration not stated),–,–,–,–,9.4,63,
CCOC(=O)C1=NN(c2ccccc2C)C2=NC(C)=C(C(=O)OC)C(c3cccc(OC)c3)N12 (configuration not stated),–,–,–,–,23,–,RAM efflux-def=–
CCOc1cc(CN2CCc3c(nc(C)[nH]c3=O)C2)ccc1O,·,·,–,·,·,–,
COc1cccc(C2(NC(=O)C3C4C=CC5(CN(C(C)C)C(=O)C35)O4)CCCC2)c1 (configuration not stated),·,·,–,·,·,–,
COc1cccc(NC(=S)N(Cc2ccc(Cl)cc2)Cc2ccc(C(=O)O)cc2)c1,–,–,–,–,14,–,RAM efflux-def=–
